Test results published in article PMC13494018.
Values without a mark were called inactive. No rule for the calls is given here.

B1: design_619_5728adc2-0aea-404f-92dd-a4575c53f550_1117_dldesign_0_cycle1_af2pred (protein)
chain: SAAAAAAAGALAVEEAKRFAEEQLAYGKAEDPGVGMQAIATYANRKAVEYASDPATASAIVSIGVEAMEELARWRREREA
B2: design_619_5728adc2-0aea-404f-92dd-a4575c53f550_577_dldesign_0_cycle1_af2pred (protein)
chain: AESIAREAVAQIAALAAAGVADPAAKGEQATAILQTAAAAQKAIRAAGGPESLLNAVQAAAGAAIAALVA
B3: design_619_5728adc2-0aea-404f-92dd-a4575c53f550_1162_dldesign_0_cycle1_af2pred (protein)
chain: SPVEQYAKAQADMLKEAAGVDDATAQAFADYIVANPALATQAGAMTVAIVRAADAARAAAAAAAAAAAAAAAA
B4: design_619_5728adc2-0aea-404f-92dd-a4575c53f550_447_dldesign_0_cycle1_af2pred (protein)
chain: EELVKKAKEETTKLLEKAKEEAPGLGTLALNSFNNGFKEGVKEAYERLKKLYEWVTANATTPEQKKVAELIKKAYEVAKKAAEA
B5: design_619_5728adc2-0aea-404f-92dd-a4575c53f550_1087_dldesign_0_cycle1_af2pred (protein)
chain: GPEVAERVARSARGIAEVLRGLADSIRAAGGSPAAEERVRAAAEEAERLAREAEEAAGDAEVARRLAEEANRLLQEATAVAMADLQAV
B6: design_619_5728adc2-0aea-404f-92dd-a4575c53f550_548_dldesign_0_cycle1_af2pred (protein)
chain: AALRHRTMAALFGRAVTLTGEAGRQAALNAAQMAAVLDPAAGAEFAAAIAEAAKATGDAGVHAVAAEFAAKEAAAAAAAAA
B7: design_619_5728adc2-0aea-404f-92dd-a4575c53f550_1536_dldesign_0_cycle1_af2pred (protein)
chain: SAALEEARREFEAAVELLAEHPDLAAKVREGFELGVTDIGAGLALLTEARREALELGLEAAAREIRAGMAALLRAHL
B8: design_619_5728adc2-0aea-404f-92dd-a4575c53f550_1370_dldesign_0_cycle1_af2pred (protein)
chain: AAAAVAANRAAAAATAETYKAKGKAAAADPAAALAYYNAAGLYAGLAKGDPEAEFAKYKAEADALIAAAKA
B9: design_619_5728adc2-0aea-404f-92dd-a4575c53f550_1666_dldesign_0_cycle1_af2pred (protein)
chain: SEADAAALDELARLAGEVTGKPEEALALAEIAKQDPLALATLAAMARQARAASPEEAAQLARNAFQIMKALA
B10: design_619_5728adc2-0aea-404f-92dd-a4575c53f550_302_dldesign_0_cycle1_af2pred (protein)
chain: EREEVLREAIELLEKTAEAAKALGTPAGEILAASARALARLLREQRDEISLEGAKGYLELAKQLAAGVEAA
B11: design_619_5728adc2-0aea-404f-92dd-a4575c53f550_175_dldesign_0_cycle1_af2pred (protein)
chain: AAAQQQAIGNAAIRTADIAMATAKKLIKEDPAKGKEVAEQAVGILEGAAKAAPSTAATLLAEAKKVKEETEKAIKEA
B12: design_619_5728adc2-0aea-404f-92dd-a4575c53f550_1353_dldesign_0_cycle1_af2pred (protein)
chain: GETGEAKREGARVAARLGAAAVQLAAVDPEVAKKAQAAVGEVLEAMEAAAKDPSKVEEVKKAREKAEKALKEAEKTLA
B13: design_619_5728adc2-0aea-404f-92dd-a4575c53f550_253_dldesign_0_cycle1_af2pred (protein)
chain: AAAAAEAAVAAAMAQINALVAEANRLLIEAQKTGNVELAKKAYELAEKAAAVGKATPALAKMAEALSKVVKEMAKATIKQAEAQA
B14: design_619_5728adc2-0aea-404f-92dd-a4575c53f550_930_dldesign_0_cycle1_af2pred (protein)
chain: GEVKEQAEKELKKLEEAAKKTEEEAKKAAKAGATVAAAQIKATVKAALKNAKELFEKDPEQGLQAAKAALQVAETLLESAKGLIKAA
B15: design_619_5728adc2-0aea-404f-92dd-a4575c53f550_1042_dldesign_0_cycle1_af2pred (protein)
chain: DAKEHAERALELAKEAAESGSVALASRAMQELALAINADPALGAEAAKEAAKIFAKNPELAGFGEAAVAIAA
B16: design_619_5728adc2-0aea-404f-92dd-a4575c53f550_649_dldesign_0_cycle1_af2pred (protein)
chain: GEELAKEVEKKAKEVLEKVKEKAKEIAAKGTPEQAREAKGLVARARAYAIAAVGAARTIPELAKRYLELAKKEAERL
B17: design_619_5728adc2-0aea-404f-92dd-a4575c53f550_1864_dldesign_0_cycle1_af2pred (protein)
chain: MEEEKEKKEKEKLKKAKELLKKAKEMAENVAEYSVGEILRVATEAIRLATEAAKGKLKEEGKKVADEARKVAAEAARRALALQ
B18: design_619_5728adc2-0aea-404f-92dd-a4575c53f550_927_dldesign_0_cycle1_af2pred (protein)
chain: AAALDSARGEAAVTAAKLYGLAYKLDPELGAQAAAALAAILRDKATAVEGAKAAAAVAEKLKEKDPENAGELEKKLKELAEKLKAA
B19: design_619_5728adc2-0aea-404f-92dd-a4575c53f550_1814_dldesign_0_cycle1_af2pred (protein)
chain: DEELRKEVLEKIKELEAKAKEAAADPATQGLAVFLKNTAATARRELEKDAELGLAVVEAGEEGLAYLQAS
B20: design_619_5728adc2-0aea-404f-92dd-a4575c53f550_1779_dldesign_0_cycle1_af2pred (protein)
chain: SAATEIATRTAQAAIRAGEEALERAREALEGETGREEVEREVARIEAQAETLELLAEGSPEIAPTANAKAEEFRREAERLREEAE
B21: design_619_5728adc2-0aea-404f-92dd-a4575c53f550_1269_dldesign_0_cycle1_af2pred (protein)
chain: AKEEAKEKAKKLVEEAKKLAEAAIADPSQYPAQAAKMTKLAEEAAKLGKELDPEIFGEAAQEILRLLIQAAQAVN
B22: design_619_5728adc2-0aea-404f-92dd-a4575c53f550_740_dldesign_0_cycle1_af2pred (protein)
chain: GAAEEARRLVEEVEAALKEAEAAAAADAAEGLRAAGELAVLAAEAAARALRLGDEEAFRRISAAIARATALAQQLAA
B23: design_619_5728adc2-0aea-404f-92dd-a4575c53f550_189_dldesign_0_cycle1_af2pred (protein)
chain: DPATVRGLAAMAALALQAGVTGGPEVGAANLRNVAKLAAARGTPEAAEIAKKAEEAAKEADNPEKVKEYQAYFEEIAKA
B24: design_619_5728adc2-0aea-404f-92dd-a4575c53f550_1681_dldesign_0_cycle1_af2pred (protein)
chain: AEKAKQAAELAEVLAATAEQAPQLTPAQIAAVANTVAIGLKGLGEAKEAAELAEKAAEAAKRDKEEAVKLLREAAEALKKLAA
B25: design_619_5728adc2-0aea-404f-92dd-a4575c53f550_1820_dldesign_0_cycle1_af2pred (protein)
chain: AEAAKRAAAEAAVKKAAELAAKADPALAKRILDAKTIAEGISAAFTAAAQLIQKDPELAAEIVKEAEKAA
B26: design_619_5728adc2-0aea-404f-92dd-a4575c53f550_521_dldesign_0_cycle1_af2pred (protein)
chain: GEEEELKKKQQEVAERAKEAAELAKEAAKLSGQTEVANAVEAAAKQAAAAAEADPSAVESQLKFVEQLLEIALAALAAAKAAAAAA
B27: design_619_5728adc2-0aea-404f-92dd-a4575c53f550_1668_dldesign_0_cycle1_af2pred (protein)
chain: ARAVVEAAANELAAETLRAGWQAGETGDAIAARIRAILEAGREVAEELAARNPAVTLEEARAAVRERAERLLAEAAA
B28: design_619_5728adc2-0aea-404f-92dd-a4575c53f550_1124_dldesign_0_cycle1_af2pred (protein)
chain: ELEELRKEAEAKAAEARALAAEGAKYDPTAAALFNAALRFFEIAIRLAEEGGDPEEARAALDAGTTLLAAGRAVLAAAAAAAA
B29: design_619_5728adc2-0aea-404f-92dd-a4575c53f550_252_dldesign_0_cycle1_af2pred (protein)
chain: AAKEIAKQAQEAGKAAIAAAEALGKAKDPEEAKQMQEIAKALQQNAQAAAKAGDAKVAQAALNALRGLLRNAEAALAAAK
B30: design_619_5728adc2-0aea-404f-92dd-a4575c53f550_605_dldesign_0_cycle1_af2pred (protein)
chain: GQVAVNAAKGVAKTAISYAERLAKVEGEEGKKFLEEVKKETTKLVEEAKKSTPEKAQQLLAELVDLMKEVAERAAAAEAAAAAAAA
B31: design_619_5728adc2-0aea-404f-92dd-a4575c53f550_766_dldesign_0_cycle1_af2pred (protein)
chain: MLGAEWARQQARRTAERAAELLAADPAAGAAAFARARTIVELAKGIDPEVGKAAQAEVEAIEAQAKAAAAAA
B32: design_619_5728adc2-0aea-404f-92dd-a4575c53f550_437_dldesign_0_cycle1_af2pred (protein)
chain: AAAEEAALAKAKKEAAEAAVKAVEYAARAGDPALAAKATRLLHEAQLTTDLEEAKKYLEEIKKLLKEAKERAE
B33: design_619_5728adc2-0aea-404f-92dd-a4575c53f550_1575_dldesign_0_cycle1_af2pred (protein)
chain: AAWQALEIAKKAGLALAKSAAAMPNPEDAKKAAETAKDMVTATAQAVIDAGGDKEKAKALVEEVKKAAEAGVKAAKA
B34: design_619_5728adc2-0aea-404f-92dd-a4575c53f550_1264_dldesign_0_cycle1_af2pred (protein)
chain: GEEAAKKAEKAVEALKQGAKEAAKGTPELAANTAKSYITMAKSIAKGAKRADGGEAAKKVEKKAKEAIAEAKKLAKAAA
B35: design_619_5728adc2-0aea-404f-92dd-a4575c53f550_1766_dldesign_0_cycle1_af2pred (protein)
chain: ADPAALAAIQEQRDKALKEIEEAAKEAKETTEEEARKKIVDAAHTATAQLAQIGVAHPAVAAEAGQAISEILDAGKRALEEAKKNA
B36: design_619_5728adc2-0aea-404f-92dd-a4575c53f550_1867_dldesign_0_cycle1_af2pred (protein)
chain: AAEKAALLAAAEATLARAQEVLAQAKKYPEVQPLAAAALGYALAAQGAVLVDPATGKAFLAKAQALLAEAEAQIKALEA
B37: design_619_5728adc2-0aea-404f-92dd-a4575c53f550_440_dldesign_0_cycle1_af2pred (protein)
chain: VTPEASKIAANSALALAKNILENVGVMSPEEAAGAVQVVVDLVKNSLPSEKEKHVEIAEVLKEAAKKNPANAAVLEAGAKAIEEIL
B38: design_619_5728adc2-0aea-404f-92dd-a4575c53f550_396_dldesign_0_cycle1_af2pred (protein)
chain: DEAKKQAEKHYKLAKEHLEKAIASKDEKEAKAHVSRARLNALAAASLDPSVAPEMLAMLKATAEALKDHPEAKAEAEEAAKLVAQLA

Target: CD276, Q5ZPR3
Sequence (Q5ZPR3 whole entry): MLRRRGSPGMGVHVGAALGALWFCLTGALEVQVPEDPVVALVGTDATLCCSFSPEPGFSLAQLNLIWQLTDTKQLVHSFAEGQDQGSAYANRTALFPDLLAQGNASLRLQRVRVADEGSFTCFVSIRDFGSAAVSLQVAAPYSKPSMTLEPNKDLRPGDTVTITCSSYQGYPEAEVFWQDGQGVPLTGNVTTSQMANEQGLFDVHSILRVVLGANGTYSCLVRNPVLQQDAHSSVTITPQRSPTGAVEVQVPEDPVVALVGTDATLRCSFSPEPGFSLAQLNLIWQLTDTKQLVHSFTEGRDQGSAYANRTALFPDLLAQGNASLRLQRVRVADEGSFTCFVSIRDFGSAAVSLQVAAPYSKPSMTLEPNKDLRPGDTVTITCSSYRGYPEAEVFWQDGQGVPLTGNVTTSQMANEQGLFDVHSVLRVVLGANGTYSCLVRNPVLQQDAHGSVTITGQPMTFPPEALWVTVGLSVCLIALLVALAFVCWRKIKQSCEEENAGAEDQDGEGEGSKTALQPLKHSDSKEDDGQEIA

Binder	binding in a display sort
B1	not found
B2	not found
B3	not found
B4	not found
B5	not found
B6	not found
B7	not found
B8	not found
B9	not found
B10	not found
B11	not found
B12	not found
B13	not found
B14	not found
B15	not found
B16	not found
B17	not found
B18	not found
B19	not found

Binder	binding in a display sort
B20	not found
B21	not found
B22	not found
B23	not found
B24	not found
B25	not found
B26	not found
B27	not found
B28	not found
B29	not found
B30	not found
B31	binds (active)
B32	not found
B33	not found
B34	not found
B35	not found
B36	not found
B37	not found
B38	not found
